# Screens deposited in PubChem BioAssay by National Center for Advancing Translational Sciences (NCATS).
# Hits are enriched below; roughly 9.3% of the tested compounds scored in any of these assays.
# NPC1 promoter act: NPC1 promoter activation; Huh7 NPC1 promoter luciferase reporter, 24 h; Potency, µM (highest dose often 9.22 µM), for inactives: at the highest dose activation, hits mostly activators; 320,000 tested, 2.4% active; note: % of control where 0% means no effect; nearly all actives have a fitted effect of over 60% in size
#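 Huh7 cells stably carrying NPC1 promoter–luciferase, plated in Opti-MEM with 10% FBS for 2 h, were exposed to compound in DMSO for 24 h at 37 °C; luciferase reagent was added for 10 min and luminescence read.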
# FLuc modulator: firefly luciferase modulation, counter-screen for miR-21 project; 360,000 tested, 6.9% active; purified FLuc, Km substrates, luminescence inhibition; Potency, µM (top dose mostly 57.5 µM), for the others: at the highest dose activity change, negative = inhibition, hits mostly inhibitors;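 note: plate controls were vehicle for no effect and reference inhibitor for full effect; nearly all actives have a fitted effect of over 55% in size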
# Target sequence (P08659 whole entry, looked up): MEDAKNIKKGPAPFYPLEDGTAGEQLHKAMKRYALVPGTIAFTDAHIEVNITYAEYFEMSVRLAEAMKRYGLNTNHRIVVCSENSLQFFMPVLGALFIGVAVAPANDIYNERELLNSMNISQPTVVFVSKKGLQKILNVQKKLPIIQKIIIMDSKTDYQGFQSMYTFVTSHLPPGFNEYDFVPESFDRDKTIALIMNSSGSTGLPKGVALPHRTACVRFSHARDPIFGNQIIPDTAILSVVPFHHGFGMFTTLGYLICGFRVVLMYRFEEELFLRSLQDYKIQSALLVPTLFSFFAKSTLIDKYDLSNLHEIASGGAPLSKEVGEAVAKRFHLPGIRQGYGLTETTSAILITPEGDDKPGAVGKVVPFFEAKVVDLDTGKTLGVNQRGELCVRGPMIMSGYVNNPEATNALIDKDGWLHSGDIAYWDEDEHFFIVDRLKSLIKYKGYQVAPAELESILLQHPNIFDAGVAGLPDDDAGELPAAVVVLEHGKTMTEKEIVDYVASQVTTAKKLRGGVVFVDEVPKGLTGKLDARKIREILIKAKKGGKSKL
#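 Purified P. pyralis luciferase, 10 nM final, with Km-level 10 uM D-luciferin and 10 uM ATP in 50 mM Tris acetate pH 7.5, 10 mM Mg acetate, 0.01% Tween-20, 0.05% BSA; 6-point qHTS titration about 60 µM downward; luminescence read.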
# ELG1 repair inh: blocks ELG1-dependent DNA repair in HEK293T cells; HEK293T ELG1-luciferase reporter, luminescence, 16 h; DNA damage induced by 5-fluorouridine; 330,000 tested, 2.3% active; AID 504467; Potency, µM (series often up to 46.1 µM), without a hit: at the highest dose activity change, negative = inhibition, most hits filed as inhibitors; note: % is set by controls: 0 for no effect and ±100 for the full control effect; nearly all actives have a fitted effect of over 55% in size
#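 Luminescence from the luciferase reporter, measured 30 min after ONE-Glo reagent at room temperature, was the read-out. Beforehand, 2,000 cells per well were exposed for 16 hr at 37 °C to 5-fluorouridine together with compound or vehicle.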
# SMN2 splice enh: increases expression of the SMN2 splice variant; HEK293 SMN2-luciferase splicing reporter, luminescence, 30-36 h; Potency, µM (top dose mostly 46.1 µM), for the others: at the top dose activity change, positive = activation, hits mostly activators; 210,000 tested, 2.8% active; note: % of control where 0% means no effect; nearly all actives have a fitted effect of over 55% in size
#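 qHTS luciferase splicing reporter: luminescence rises when SMN2 exon 7 is included in transfected HEK293 cells. Compound exposure lasted 30-36 h at 37C, with 4.5 mM final sodium butyrate as control, followed by a ONE-Glo read.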
# ELG1 genotox: induces genotoxicity in HEK293T cells with luciferase-tagged ELG1; 330,000 tested, 1.3% active; Potency, µM (titrated, usually from 46 µM), for inactives: top-dose activity change, positive = activation, most hits filed as activators; HEK293T ELG1-luciferase reporter, luminescence, 16 h; note: % of control where 0% means no effect; nearly all actives have a fitted effect of over 60% in size
#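 16 hr compound incubation (37 °C, 5% CO2) of HEK293T cells carrying luciferase-tagged ELG1; luciferase then measured by ONE-Glo luminescence after 30 min at RT.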
# Rab9 promoter act: activates the Rab9 promoter. Huh7 Rab9 promoter-luciferase reporter, luminescence, 24 h. Potency, µM (series often up to 9.22 µM), for inactives: top-dose activation, negative = inhibition, hits mostly activators. 320,000 tested, 2.8% active. AID 485297; note: % of control where 0% means no effect; nearly all actives have a fitted effect of over 60% in size
#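 Promoter activation is measured as luciferase luminescence in Huh7 cells stably transfected with a Rab9 promoter–luciferase construct, following 24 h compound exposure at 37 °C and 10 min reagent incubation at ambient temperature.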
# Numbers without * were called inactive; ? = inconclusive; nt = no result given; [ ] = dose if it differs, or a comment. Calls come from the whole dose curve; as a rule, active = well fitted curve in the direction sought with a large enough effect; inconclusive = small, poorly fitted or top-dose-only effect, or another doubt; inactive = no such curve, though single readings can be large; an effect the other way counts as inactive or inconclusive. Potency is the fitted concentration of half-maximal effect.
SMILES,NPC1 promoter act,FLuc modulator,ELG1 repair inh,SMN2 splice enh,ELG1 genotox,Rab9 promoter act
CC(C)c1cc2cc3ccc(=O)oc3cc2o1,?,12µM*,?,nt,?,?
C=CCSC1=N/C(=C\C=C\c2ccco2)C(=O)S1,6%,13µM*,8%,7%,1%,2%
Brc1ccc(CNc2ccc3ncccc3c2)cc1,?,11µM*,?,nt,?,27%
CCCCOc1ccc(Br)cc1CSC(=N)N,-30%,4%,23µM*,-67%,-8%,-30%
Cc1cc(C(=O)NNc2ccc(C)c(C)c2)no1,15%,-17%,8.2µM*,nt,18%,22%
NS(=O)(=O)c1ccc(N=NN2CCCCC2)cc1,?,17µM*,?,nt,11%,?
COc1cc(OC)cc(C(=O)OCC(=O)NCc2ccco2)c1,-1%,5%,0%,nt,2%,0%
CCOC(=O)C1=C(CN2CCCCC2)NC(=O)NC1c1ccc(OC)cc1 (stereo unspecified),nt,-7%,nt,nt,nt,nt
Cc1cc(N(CCO)CCO)ccc1N=Nc1cc(F)ccc1F,?,24µM*,?,?,?,?
O=C(Nc1cccc(C(F)(F)F)c1)N1CCN(C(=O)Nc2cccc(C(F)(F)F)c2)CC1,-3%,1%,-3%,-9%,0%,-4%
O=C(Nc1ccc2c(c1)OCO2)c1c(F)c(F)c(F)c(F)c1F,1%,1%[2.3 µM],-5%,31%,-5%,15%
C#CCN(CC=C)C(=O)CCc1nnc(COc2ccccc2)o1,-2%,?,?,4%,?,15%
CCc1ccc(S(=O)(=O)/N=C2\C=C(Nc3ccc(C(=O)O)cc3)C(=O)c3ccccc32)cc1,-36%,?,4.6µM*,nt,-15%,-27%
COc1ccc(S(=O)(=O)NCCC(=O)NCc2ccc(F)cc2)cc1,-4%,2%,-1%,8%,0%,0%
CCc1ccccc1NC(=S)NC1CC2CCC(C1)N2Cc1ccc(F)cc1 (stereo unspecified),-1%,?,5%,-5%,-8%,-7%
CC(=O)c1ccc(NCC2COc3ccccc3O2)c([N+](=O)[O-])c1 (stereo unspecified),2.8µM*,17µM*,?,5.6µM*,?,1.1µM*
CCC(=O)N/N=C/c1ccc(-c2ccc(Cl)cc2)o1,0%,15µM*,15%,nt,18%,30%
O=C(Nc1c2c(nn1-c1ccccc1)CS(=O)C2)c1ccc2c(c1)OCO2 (stereo unspecified),-5%,10%,17%,nt,-3%,-1%
COc1cc([N+](=O)[O-])ccc1N/C=C/C(=O)c1cccs1,0.5µM*,0.12µM*,?,1.6µM*,?,1.1µM*
CC(C)Oc1cccc(-c2cc(C(=O)N3CCN(S(C)(=O)=O)CC3)c3ccccc3n2)c1,20%,3µM*,?,?,-15%,25%
CC1(C)CC(=O)c2sc(NC(=O)c3ccccc3)nc2C1,0.45µM*,1.9µM*,?,13µM*,?,0.71µM*
Cc1ccsc1/C=N/N1CCN(C2c3ccccc3-c3ccccc32)CC1,-4%,1%,-5%,-14%,-1%,-7%
CCc1ccc(NC(=O)Cn2cnc3sc(C)c(S(=O)(=O)N4CCC(C)CC4)c3c2=O)cc1,nt,-1%,nt,8%,nt,nt
CCOC(=O)N1CCC(N(C(=O)Nc2ccc(Cl)c(Cl)c2)C(C)CC)CC1 (stereo unspecified),-4%,6%,?,-94%,-7%,-12%
Cc1c(C(=O)NC2=NCCS2)oc2ccccc12,?,3µM*,?,2.8µM*,?,?
SMILES,NPC1 promoter act,FLuc modulator,ELG1 repair inh,SMN2 splice enh,ELG1 genotox,Rab9 promoter act
Oc1ccc2ccccc2c1C=Nc1ccccc1Br,-4%,11µM*,-6%,nt,0%,2%
COc1ccc(N(CC(=O)NC2CCCCC2)C(=O)CNC(=O)c2cccs2)cc1OC,-1%,0%,11%,nt,0%,2%
Cc1ccc(Nc2nc(N)nc(CSc3ncccn3)n2)cc1,2.2µM*,12µM*,?,13µM*,?,2µM*
Cc1sc2ncnc(OCC(=O)NCC3CCCO3)c2c1C (stereo unspecified),-5%,6%,11%,-10%,4%,-9%
Cc1ccc(OC(C)C(=O)N2CC(=O)Nc3ccccc32)cc1 (stereo unspecified),-3%,0%,18µM*,nt,0%,1%
CCOC(=O)c1c(OCCO)nn(-c2ccc(Cl)cc2)c1N,-6%,1%,-10%,-15%,0%,4%
Cc1ccnc(NC(=O)c2cc3cc(F)ccc3s2)c1,2.2µM*,2.7µM*,?,nt,?,1.4µM*
C=C(C)CN(CC)C(=O)c1ccc(OC2CCN(S(=O)(=O)N(C)C)CC2)cc1,-11%,-7%,?,nt,-6%,-12%
CCCSCCCNC(=O)Cn1c(=O)c2cccn2c2ccccc21,-12%,-1%,0%,nt,1%,-3%[1.84 µM]
COc1ccc(N(C(=O)c2ccc(S(=O)(=O)N3CCOCC3)cc2)C2C=CS(=O)(=O)C2)cc1 (stereo unspecified),1%,1%,4%,7%,1%,0%
Clc1ccc(-n2ncc3c(NCc4ccco4)ncnc32)cc1,?,6µM*,-7%,-19%,-7%,2.5µM*
CCC(=O)Oc1ccc(-c2nc3ccccc3c(=O)o2)cc1,nt,1.7µM*,nt,-5%,nt,nt
FC(F)(F)c1cccc(-c2nnn3c2nc(NC2CCCCC2)c2ccccc23)c1,nt,-1%,nt,4%,nt,nt
CN1C(=O)/C(=C/c2ccco2)SC1=Nc1ccc(N2CCOCC2)cc1,8%,-12%,?,10%,8%,14%
CCCC(=O)Nc1ccc(NC(=O)c2ccccc2)nc1,0.32µM*,4.8µM*,?,nt,?,0.28µM*
NS(=O)(=O)c1ccc(NCC2COc3ccccc3O2)c([N+](=O)[O-])c1 (stereo unspecified),-1%,-11%,11%,11%,4%,21%
COc1ccc(C(=O)NCc2nnc(SCC(=O)Nc3ccccc3OC)n2C)cc1,-4%,15µM*,11%,6%,2%,-6%
Brc1ccc(CSc2ncn[nH]2)cc1,0%,-5%,14%,4%,1%,11%
CCCCCc1ccc(-c2ccc(OC)cc2)nc1,0%,?,-17%,nt,-13%,-9%
COc1cccc2sc(NC(=O)c3ccc4c(c3)OCCO4)nc12,nt,0.95µM*,nt,nt,nt,nt
CCCOc1cccc(C(=O)Nc2cc(-c3ccccc3)no2)c1,nt,6µM*,nt,14µM*,nt,nt
O=C(Cc1ccccc1)Nc1sc2c(c1C(=O)Nc1ccc(Cl)cc1)CCCC2,nt,?,nt,-8%,nt,nt
